Source: PubChem BioAssay (National Center for Advancing Translational Sciences (NCATS))
This is a sample that favours compounds with a hit; in the whole collection about 7.5% have one here.
KinaseGlo FLuc – blocks Kinase-Glo luciferase, a counter-screen artifact | Q27757 | Kinase-Glo luciferase, ATP luminescence, 8 min | Potency, µM (titrated, usually from 38.3 µM), for inactives: at the highest dose activity change, negative = inhibition, most hits filed as inhibitors | 200,000 tested, 0.28% active | AID 1379; further: on the % scale 0 is the no-effect control and ±100 the full control effect; nearly all actives have a fitted effect of over 60% in size
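Compound is pinned into ATP-containing buffer (10 uM ATP, imidazole pH 7.2, 7 mM MgCl2). Kinase-Glo luciferase reagent is then added. Light output is recorded following an 8-min room-temperature incubation.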
SMN2 splice up – enhancers of SMN2 splice variant expression. HEK293 SMN2-luciferase splicing reporter, luminescence, 30-36 h. AID 1458. 210,000 tested, 2.8% active. Potency, µM (highest dose often 46.1 µM), for inactives: top-dose activity change, positive = activation, hits mostly activators; further: % of control where 0% means no effect; nearly all actives have a fitted effect of over 55% in size
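HEK293 cells carry an SMN2 […]–luciferase reporter in which exon 7 inclusion puts luciferase in frame. Cells were plated 10-12 h before compound addition, then incubated 30-36 h at 37C. ONE-Glo luminescence was read; sodium butyrate at 4.5 mM final served as control.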
FLuc counter – counter-screen for miR-21 project: firefly luciferase inhibitors or activators; P08659; 360,000 tested, 6.9% active; Potency, µM (titrated, usually from 57.5 µM), inactives show at the highest dose activity change, negative = inhibition, hits mostly inhibitors; purified FLuc, Km substrates, luminescence inhibition; AID 588342;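 further: plate controls were vehicle for no effect and reference inhibitor for full effect; nearly all actives have a fitted effect of over 55% in size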
Target sequence (P08659 whole entry, looked up): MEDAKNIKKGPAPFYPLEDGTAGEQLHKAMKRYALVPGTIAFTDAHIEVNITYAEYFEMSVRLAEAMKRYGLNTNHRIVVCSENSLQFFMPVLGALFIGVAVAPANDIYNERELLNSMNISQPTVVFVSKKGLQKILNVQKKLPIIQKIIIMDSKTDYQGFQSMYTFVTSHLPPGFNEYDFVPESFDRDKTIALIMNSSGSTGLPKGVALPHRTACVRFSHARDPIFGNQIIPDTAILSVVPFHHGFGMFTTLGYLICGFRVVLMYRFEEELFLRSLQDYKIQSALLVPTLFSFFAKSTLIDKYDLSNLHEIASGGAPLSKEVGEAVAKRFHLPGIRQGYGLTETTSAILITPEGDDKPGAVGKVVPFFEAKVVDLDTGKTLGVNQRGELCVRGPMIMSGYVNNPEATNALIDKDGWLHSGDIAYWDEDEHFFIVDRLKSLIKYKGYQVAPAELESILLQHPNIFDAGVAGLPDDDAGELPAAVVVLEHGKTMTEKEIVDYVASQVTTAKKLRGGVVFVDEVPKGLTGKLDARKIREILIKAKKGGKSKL
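Purified P. pyralis luciferase (10nM final) with 10uM D-luciferin and 10uM ATP (Km levels) in 50mM Tris acetate pH 7.5, 10mM Mg acetate, 0.01% Tween-20, 0.05% BSA; qHTS 6-point titration, ~60 µM downward; luminescence read.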
ELG1 genotoxic – inducers of genotoxicity in HEK293T ELG1-luciferase cells; HEK293T ELG1-luciferase reporter, luminescence, 16 h; Potency, µM (titrated, usually from 46 µM), for inactives: at the highest dose activity change, positive = activation, hits mostly activators; 330,000 tested, 1.3% active; further: % of control where 0% means no effect; nearly all actives have a fitted effect of over 60% in size
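Reporter readout depends on ELG1 protein level, which increases with genetic stress. After 16 hr compound exposure at 37 °C, luciferase activity was quantified using ONE-Glo.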
NPC1 prom act – activates the NPC1 promoter. Huh7 NPC1 promoter luciferase reporter, 24 h. Potency, µM (highest dose often 9.22 µM), for the others: top-dose activation, usual class: activators. 320,000 tested, 2.4% active; further: % of control where 0% means no effect; nearly all actives have a fitted effect of over 60% in size
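Luminescence read-out of NPC1 promoter-driven luciferase in stably transfected Huh7 cells; compounds delivered in DMSO and left 24 h at 37C, 5% CO2, qHTS titration format.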
Rab9 prom act – Rab9 promoter activation | 320,000 tested, 2.8% active | Potency, µM (doses to about 9.22 µM), without a hit: at the top dose activation, negative = inhibition, hits mostly activators | Huh7 Rab9 promoter-luciferase reporter, luminescence, 24 h; further: % of control where 0% means no effect; nearly all actives have a fitted effect of over 60% in size
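Using Huh7 cells stably transfected with Rab9 promoter–luciferase, compounds were incubated 24 h at 37 °C, 5% CO2; luciferase luminescence was read 10 min after reagent addition.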
The depositor's hits bear a star; ? = inconclusive; . = no result shown; [ ] = remark or other dose. The call rests on the fitted dose curve; in most records, active means well fitted curve in the direction sought with a large enough effect; inconclusive means small, poorly fitted or top-dose-only effect, or another doubt; inactive means no such curve, though single readings can be large; an effect the other way counts as inactive or inconclusive. Potency means the concentration at half of the fitted maximal effect.

SMILES	KinaseGlo FLuc	SMN2 splice up	FLuc counter	ELG1 genotoxic	NPC1 prom act	Rab9 prom act
CCOC(=O)c1ccc(NC(=O)CCc2c(C)nc3cc(-c4ccc(OC)cc4OC)nn3c2C)cc1	.	-4%	-3%	.	.	.
COc1ccc(OCc2cc(/C=N\NC(=O)c3ccccc3)ccc2OC)cc1	.	.	12µM*	?	?	?
CC1=C(C(=O)Nc2ccc(CC(=O)NCc3ccccc3C)cc2)SCCO1	.	.	2.4µM*	?	17%	?
Brc1csc(/C=N/Nc2nc3ccccc3s2)c1	-4%	2.8µM*	1.2µM*	?	5µM*	3.2µM*
CSc1ncccc1C(=O)Nc1ccncc1	.	.	3%	2%	12%	-5%
COc1ccc(CNC(=O)c2cc(=O)[nH]c3ccc(S(=O)(=O)N4CCCC4)cc23)c(OC)c1	.	.	1%	.	.	.
CC(C)NC(=O)c1ccc(COc2ccc(C(C)(C)C)cc2)o1	.	.	?	14%	?	12%
C/C(=N\Nc1ccc(Cl)c(C(=O)O)c1)c1cccc([N+](=O)[O-])c1	.	.	19µM*	17%	?	?
CCC(Oc1ccccc1)C(=O)Nc1ccc(-c2nnc(-c3ccco3)o2)cc1 (stereo not drawn)	4%	11µM*	-12%	11%	?	?
CCCC[P+](CCCC)(CCCC)Cc1ccc(NC(=O)[C@@H](Cc2ccc3ccccc3c2)NC(=NC2CCCCC2)NC2CCCCC2)cc1	2%	.	.	.	.	.
CCOc1ccc(-n2nc(CO)c(C(=O)NCCCc3ccccc3)n2)cc1	.	-1%	5.4µM*	.	.	.
Cc1cc(/C=C2\SC(=S)NC2=O)c(C)n1-c1cccc(O)c1	.	.	1.1µM*	?	2.5µM*	1.6µM*
O=c1[nH]c(SCc2ccc(F)cc2)nc2c1CCCC2	.	.	3%	.	.	.
O=C(NCCc1ccccc1)c1c(F)cccc1F	-7%	.	17µM*	?	1.6µM*	1.4µM*
COc1ccc(-n2nc3cc(C)c(NC(=O)c4ccc(-c5ccc(Cl)cc5)o4)cc3n2)cc1	.	2%	-16%	.	.	.
Cc1ccc(O)c(N=CC2=C(O)c3ccccc3C2=O)c1	-10%	25%	6.7µM*	?	?	?
CCOC(=O)c1noc2nc(C)n(CC(=O)NC(C)CC)c(=O)c12 (stereo not drawn)	.	.	0%	.	.	.
O=C(Nc1cccc(F)c1)N1CC2(CCN(C(=O)c3ccncc3)CC2)C1	-1%	-32%	.	.	.	.
COc1ccc(NC(=O)/C(C#N)=C\c2ccc(-c3cc(C(=O)O)ccc3C)o2)cc1	.	.	19µM*	-3%	-3%	-5%
O=C(CC1CS(=O)(=O)CC1CC(=O)Nc1ccc2c(c1)OCCO2)Nc1ccc2c(c1)OCCO2 (stereo not drawn)	-1%	.	17µM*	?	12%	7%
O=C(NC1CCCCC1)C(=S)N1CCCC1	-1%	-13%	-1%	0%	-3%	-3%
COc1cccc(C2CC(=O)Nc3c2c(=O)n(C)c2ncnn32)c1OC (stereo not drawn)	.	1%	1%	.	.	.
Cc1c(C)c2ccc(OCC(=O)Nc3nccs3)cc2oc1=O	.	.	0.95µM*	1µM*	0.28µM*	0.5µM*
O=c1c(N2CCc3ccccc3C2)csc2ccc(Br)cc12	.	.	9.5µM*	.	.	.
Cc1ccn2c(C(=O)CSc3ccc(Cl)cc3)c(C)nc2c1	1%	-31%	-2%	-6%	-2%	-3%
SMILES	KinaseGlo FLuc	SMN2 splice up	FLuc counter	ELG1 genotoxic	NPC1 prom act	Rab9 prom act
CN(c1ccccc1)S(=O)(=O)c1ccc(NC(=O)c2ccc(-c3ccccc3)cc2)cc1	-4%	.	-5%	-4%	-6%	-8%
CCc1ccc(-c2nc3cc(NC(=O)c4ccc(F)cc4)ccc3o2)cc1	.	?	-2%	.	.	.
CCCCNC(=O)/C=C1\Sc2ccccc2NC1=O	-4%	-8%[1.84 µM]	?	6%	-1%	-1%
CS(=O)(=O)c1ccc(C(=O)Nc2cc(S(C)(=O)=O)ccc2Cl)cc1	.	.	0%	2%	3%	-1%
Cc1ccccc1Nc1c(-c2c(F)cccc2Cl)nc2ccc(Br)cn12	.	-11%	1%	.	.	.
COC(=O)C=P(c1ccccc1)(c1ccccc1)c1ccccc1	1%	0%	.	.	.	.
COC(=O)c1c(NC(=O)C2CC2)sc(C(=O)Nc2ccccc2)c1C	-2%	1.1µM*	?	11%	?	?
COc1ccc(NC(=O)COCc2cc(-c3ccco3)on2)cc1Cl	.	.	-14%	.	.	.
CC1CN(C(=O)c2cn3ccccc3n2)CC(C)O1 (stereo not drawn)	-13%	-6%	12µM*	-1%	2%	-3%
COc1cccc(C(=O)Nc2cccc(-c3ccc(N4CCOCC4)nn3)c2)c1OC	.	.	0.38µM*	1%	3.5µM*	1.1µM*
CCOc1ccc(-c2csc(NC(=O)c3cccc(N4C(=O)CCC4=O)c3)n2)cc1	.	.	9.5µM*	-2%	-4%	-6%
CCOc1ccc(-c2noc(CCC(=O)O)n2)cc1	-1%	11%	12µM*	6%	-4%	-13%
COc1ccc2oc(C(=O)OCC(=O)NC3CC3)c(C)c2c1	.	.	?	19%	18%	13%
COc1cccc(NC(=O)c2ccc(CN3CCOCC3)cc2)c1	-5%	?	11µM*	8%	4µM*	3.2µM*
O=C(Nc1ccc2oc(=O)ccc2c1)c1ccc2ccccc2c1	.	.	9.5µM*	9%	?	?
O=C(NC1CCC(O)CC1)c1ccc(Br)o1 (stereo not drawn)	.	.	.	-1%	.	.
Nc1ccc(Nc2nc(-c3cc4ccccc4oc3=O)cs2)cc1	-1%	?	2.4µM*	?	?	?
COc1ccc(/C=C2\Oc3cc(OCC(N)=O)ccc3C2=O)cc1OC	.	.	12µM*	3%	-5%	7%
O/N=C/c1cc(Br)cc(Br)c1OCc1ccccc1	-5%	-20%	4%	1%	-8%	-8%
CC1CCN(C(=O)c2cc3ccccc3c(=O)o2)CC1	-1%	25%	?	9%	15%	1%
CSc1nc(NCCOC(C)=O)c(C#N)c(-c2ccc(C(C)(C)C)cc2)n1	.	.	-11%	.	.	.
O=C(O)c1cc(N/N=C/c2ccc(N3CCOCC3)cc2)ccc1Cl	.	.	0.6µM*	?	?	?
COc1cc(/C=C2/C(=O)NN(c3cccc(C)c3)C2=O)cc([N+](=O)[O-])c1O	-10%	6%	21µM*	1%	-1%	-4%
Cc1ccc(SCC(=O)Nc2cccc(-c3nnc(-c4ccco4)o3)c2)cc1	3%	22µM*	-11%	-4%	3.2µM*	3.2µM*
